Laboratory results from the supplement of paper PMC10105736.
Unmarked numbers belong to inactive results.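 Rule for the calls: active = MAPPIT score above the 99th percentile of random reference set scores in the same batch; inactive = at or below it.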

Assays:
Test in all cases: MAPPIT interaction score (arbitrary units); higher = stronger binary interaction signal, active = hit call of the paper
[1] = biological target: Mettl14; settings: MAPPIT configuration: N-N; pair source set: DPIM
[2] = biological target: Rnmt; settings: MAPPIT configuration: N-N; pair source set: DPIM
[3] = biological target: Mpcp2; settings: MAPPIT configuration: N-N; pair source set: Lit-BS-16
[4] = biological target: mod(mdg4); settings: MAPPIT configuration: N-N; pair source set: Lit-BS-16
[5] = biological target: Mkk4; settings: MAPPIT configuration: N-N; pair source set: DPIM
[6] = biological target: Orai; settings: MAPPIT configuration: N-N; pair source set: DPIM
[7] = biological target: Mzt1; settings: MAPPIT configuration: N-N; pair source set: RRS
[8] = biological target: ND-ACP; settings: MAPPIT configuration: N-N; pair source set: Lit-BS-16
[9] = biological target: Naa30A; settings: MAPPIT configuration: N-N; pair source set: Curagen_high_conf
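Note: HEK293T cells with Epo stimulation, STAT-responsive firefly luciferase reporter, fold induction versus unstimulated cells divided by the larger fold induction of two negative controls lacking either bait or prey.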

B1: Hsp23 (protein)
chain: MANIPLLLSLADDLGRMSMVPFYEPYYCQRQRNPYLALVGPMEQQLRQLEKQVGASSGSSGAVSKIGKDGFQVCMDVSHFKPSELVVKVQDNSVLVEGNHEEREDDHGFITRHFVRRYALPPGYEADKVASTLSSDGVLTIKVPKPPAIEDKGNERIVQIQQVGPAHLNVKENPKEAVEQDNGNDK
Q: B1 was tested. Which MAPPIT interaction score [1] did it give?
A: 1.35

Q: What about the MAPPIT interaction score [2] of the same binder?
A: 1.27

B2: 4E-T (protein)
chain: MDTSKISARYSKVDLLALRYEGKSRQRPQCSTRLELQTLGFWKINLNTAALTVSSAYSNQNKNRLSPEADNSSLICSNSSSISSRRAMRNRERANNYYQRFVPTDSLLISGEDKDKDALSHGQPYKLNIIDHRSISSSHLMPAFAKRRFVISKGSNSEESNEGINTCASKGKAASSPSRKGSELDTAETCLNFVQPDHDQCMSSSPTFSTSRQERRIGSGRLLPRSDNWDYKNEKTVEASIENEKETSPNGSGSTSSLNQHNQSQHRSRTFSGRLVERVPEVTDRRFQYDSKKSFDRQGINNRRISGKEPFSTQSRSKRGNSYLIHEEPEWFSAGPKSQLETIDLHGFEDLEKNEERSVTEDKNNQIQQLDKNLDAQASKDEASMRNSNDSLNFREVIPSDEKKHTDENVVTSIQNSTDLGHPNKNKPIQMQPSQNPESEFNFDAFLNMHPLDNSVLSNDETGKSDSKGTSRFSRWFRQKEAANNNEFPGFRESHAQEKRGIPSVKDLEAQMIKVDMRTDLINPIAGSLCQTVQMEKPIARDTEAFKKLLQQLGSQARQHHPCNDDCRTINLSNIANHVHLESKLHQKINDGHLQQPELSVNVPTMPTSSHVFLQKRLEIQHLIQRLHCGDVSHDFLEKELDNPSTPAATKDVIATVLNEYSHSKRNPVVTGDPNIFTQQSFLQPQSVHQHYSQELHSQNTANHTINQLISHGNSPTPLAFTPTSVLRKMTADKDTQSPSTYCQNPQYHVHQQNAKQVGTRENVLEPQLTATMAVQPRMILGGGNFAIGQNNQHLSPNMSQSRNQQVLKWTSGNMQMVHGKTFGRPILKGGLNSMPHSNSALPFTAHKIEMQPIHQPHLQQQQHRFKAVQSVESNLNTESVHQNITSPVGWHQLYMQHQQQHHHTRQQLSQRVIYGEMHRQSNPQMSPPVPGFSDSSDSGNVIKANSLTSPSYQRDERISSPTNQLAQWFSPELLAKASAGKLPLLNVNQALSLEEFERSIQHSSGVVHN
Q: Which MAPPIT interaction score [3] does the source give for B2 here?
A: 0.135

Q: And the MAPPIT interaction score [4]?
A: -0.246

B3: porin (protein)
chain: MAPPSYSDLGKQARDIFSKGYNFGLWKLDLKTKTSSGIEFNTAGHSNQESGKVFGSLETKYKVKDYGLTLTEKWNTDNTLFTEVAVQDQLLEGLKLSLEGNFAPQSGNKNGKFKVAYGHENVKADSDVNIDLKGPLINASAVLGYQGWLAGYQTAFDTQQSKLTTNNFALGYTTKDFVLHTAVNDGQEFSGSIFQRTSDKLDVGVQLSWASGTSNTKFAIGAKYQLDDDASVRAKVNNASQVGLGYQQKLRDGVTLTLSTLVDGKNFNAGGHKIGVGLELEA
Q: How did the MAPPIT interaction score [5] turn out when B3 was run?
A: 1.64

Q: And the MAPPIT interaction score [6]?
A: 1.31

B4: Ror (protein)
chain: MNKYSAFIVCISLVLLFTKKDVGSHNVDSRIYGFQQSSGICHIYNGTICRDVLSNAHVFVSPNLTMNDLEERLKAAYGVIKESKDMNANCRMYALPSLCFSSMPICRTPERTNLLYFANVATNAKQLKNVSIRRKRTKSKDIKNISIFKKKSTIYEDVFSTDISSKYPPTRESENLKRICREECELLENELCQKEYAIAKRHPVIGMVGVEDCQKLPQHKDCLSLGITIEVDKTENCYWEDGSTYRGVANVSASGKPCLRWSWLMKEISDFPELIGQNYCRNPGSVENSPWCFVDSSRERIIELCDIPKCADKIWIAIVGTTAAIILIFIIIFAIILFKRRTIMHYGMRNIHNINTPSADKNIYGNSQLNNAQDAGRGNLGNLSDHVALNSKLIERNTLLRINHFTLQDVEFLEELGEGAFGKVYKGQLLQPNKTTITVAIKALKENASVKTQQDFKREIELISDLKHQNIVCILGVVLNKEPYCMLFEYMANGDLHEFLISNSPTEGKSLSQLEFLQIALQISEGMQYLSAHHYVHRDLAARNCLVNEGLVVKISDFGLSRDIYSSDYYRVQSKSLLPVRWMPSESILYGKFTTESDVWSFGVVLWEIYSYGMQPYYGFSNQEVINLIRSRQLLSAPENCPTAVYSLMIECWHEQSVKRPTFTDISNRLKTWHEGHFKASNPEM
Q: B4 was tested. Which MAPPIT interaction score [7] did it give?
A: -0.491

B5: DENR (protein)
chain: MTNEDVGTNSVADRLQLGPREGVTYPIQMKYCGHCTMPIEYCEYYPEYEKCKEWLELHMPDDFERLKIEEEAAAADGTDDDKKRQKRGGKGLLRVKKKEDVPKRICVSRAARGKKKSVTVVTGLSTFDIDLKVAAKFFGTKFACGSSVTGDDEIVIQGDVKDDLFDVIPEKWAEIDEDVIEDLGDQKRT
Q: Which MAPPIT interaction score [8] does the source give for B5 here?
A: 1.72

B6: Naa35 (protein)
chain: MYPSTLPAEADPSTMNGSSVAEPPDFQAATAAAAAAARASSLEQDEWSVGECGFLDPDVQRTMRSGSAAEDITQYPMHGWVDVTKEFHDACAELQPGELAQDMLFGLFEAMSAIEIMDPKMDVGMGFDKQDLPPPSFEAAIATGAIKLDDLTPSELIGIYDALFSCLVSWLEGNSMDQVLFTCLYLHAPAQIKDKALRVFCTAVRNLIVVIKKIIAVAAVNEEEDFQLYGNSALLAAEKAQPATVYSSLKDVEDELIRKCKKLTSTEDWMAVVHRLRFMRHLFQVIYHVEQMASNDTVDDKVDIYKILLVASEMLPGIRNTLDRGTQPEKGSDAPNPMGFSPRIHDRSQPPAFPRSIKIRDRPSSYQFLEEMISRFKYACKVTKYKDYYSALNFFIEYSKKSGQCILSRSVLQTLFSANMRMAHGKLPMKQFLRHSVQVFNSPPVLNAKHPVAADPKVQQHLENFFRYCINMNTFTQFIRICGFNRARQRDKLARLIENFDTIQVDAARLDSMMNQLANERAMEGNEPMATALKHSTHFSTWVLYNCFRAMLIFLMSGFELELYAVHEFLYIYWYPYEFLIGFLVSALTRTENILLAQEEYAEHQSKTQSGGSGAAKNRKAAKPKKNKKTQRPYRAEIVFYHALLSLCGGMYKAMGALTKDGRVRLPLSKFDNEEIRYNRRFLPFATLTSPPPVSYAEFKNVREHMMRHSVEDLYTYAAKHFDQARNVLESIQNPDQEMLDLLQIARTNFVVMNVLARGHQKEVKRQPEFDFSKHSYFPIIKLK
Q: B6 was tested. Which MAPPIT interaction score [9] did it give?
A: 3.72 (active)
